According to the supplement of paper PMC11732987, “Enantioselective OTUD7B fragment discovery through chemoproteomics screening and high-throughput optimisation” (Communications Chemistry, 2025):
A number with no mark means an inactive call.

How the values were obtained:
Experiment in all cases: log2 ratio of Biotin-Ahx-Ub-VS probe labelling (fragment/DMSO); higher = less target engagement (more negative = stronger competition), active = hit call of the paper (q ≤ 0.05, log2 ratio ≤ -1)
Conditions in all cases: compound concentration: 200 uM; treatment time: 3 h
OTUD6B = biological target: T1, OTUD6B (UniProt Q8N6M0)
T1 sequence (whole entry): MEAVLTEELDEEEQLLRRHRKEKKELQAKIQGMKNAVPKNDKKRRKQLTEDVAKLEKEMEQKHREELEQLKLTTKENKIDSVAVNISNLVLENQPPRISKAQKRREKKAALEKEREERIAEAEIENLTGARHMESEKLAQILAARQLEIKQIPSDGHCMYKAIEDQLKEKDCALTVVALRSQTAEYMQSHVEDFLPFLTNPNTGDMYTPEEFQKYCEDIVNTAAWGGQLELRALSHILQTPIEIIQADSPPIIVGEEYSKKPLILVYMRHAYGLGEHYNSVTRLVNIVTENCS
Procedure, shortened: (§1)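 Average log2 ratios of fragment over vehicle were obtained by unpaired t-test from global-median-normalised Spectronaut label-free quantities. Proteins with ≥2 unique peptides were included. HEK293T lysate (495 µg per sample) was treated in triplicate with fragment at 200 µM or vehicle for 3 h, then with Biotin-Ahx-Ub-VS at 0.5 µM final for 1 h, and labelled DUBs were NeutrAvidin-enriched and run by diaPASEF LC-MS/MS.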

OTUD7B = biological target: T2, OTUD7B (UniProt Q6GQQ9)
T2 sequence (whole entry): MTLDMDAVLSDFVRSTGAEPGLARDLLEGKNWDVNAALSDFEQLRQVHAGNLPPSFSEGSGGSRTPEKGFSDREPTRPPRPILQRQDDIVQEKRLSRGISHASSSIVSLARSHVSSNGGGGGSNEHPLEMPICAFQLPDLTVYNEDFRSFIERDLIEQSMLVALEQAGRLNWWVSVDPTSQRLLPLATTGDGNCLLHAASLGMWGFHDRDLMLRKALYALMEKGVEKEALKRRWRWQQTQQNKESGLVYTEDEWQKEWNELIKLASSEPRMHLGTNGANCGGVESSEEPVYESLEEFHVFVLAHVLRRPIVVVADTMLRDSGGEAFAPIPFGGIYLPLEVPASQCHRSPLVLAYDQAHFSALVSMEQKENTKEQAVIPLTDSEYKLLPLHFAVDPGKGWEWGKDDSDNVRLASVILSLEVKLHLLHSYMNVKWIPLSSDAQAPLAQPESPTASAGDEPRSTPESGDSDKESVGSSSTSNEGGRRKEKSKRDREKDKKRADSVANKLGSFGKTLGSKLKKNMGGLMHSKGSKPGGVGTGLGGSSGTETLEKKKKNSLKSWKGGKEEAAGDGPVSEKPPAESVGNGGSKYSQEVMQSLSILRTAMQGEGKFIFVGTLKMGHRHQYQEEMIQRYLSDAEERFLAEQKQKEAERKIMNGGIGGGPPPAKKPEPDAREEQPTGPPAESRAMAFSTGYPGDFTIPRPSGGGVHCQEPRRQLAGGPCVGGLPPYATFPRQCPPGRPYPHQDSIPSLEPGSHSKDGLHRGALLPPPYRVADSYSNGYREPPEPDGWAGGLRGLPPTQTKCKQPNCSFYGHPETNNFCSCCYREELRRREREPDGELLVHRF
Procedure, shortened: as §1

PRPF8 = PRPF8 (UniProt Q6P2Q9)
Procedure, shortened: as §1

PSMD7 = biological target: T3, PSMD7 (UniProt P51665)
T3 sequence (whole entry): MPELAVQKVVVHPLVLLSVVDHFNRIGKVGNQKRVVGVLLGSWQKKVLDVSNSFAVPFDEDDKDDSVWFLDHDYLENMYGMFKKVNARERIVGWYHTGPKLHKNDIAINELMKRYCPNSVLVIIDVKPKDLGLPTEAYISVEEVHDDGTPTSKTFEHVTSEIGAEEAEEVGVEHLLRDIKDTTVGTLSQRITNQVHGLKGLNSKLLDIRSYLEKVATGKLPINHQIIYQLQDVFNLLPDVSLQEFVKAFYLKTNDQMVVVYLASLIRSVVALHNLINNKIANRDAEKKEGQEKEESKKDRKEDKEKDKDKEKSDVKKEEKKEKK
Procedure, shortened: as §1

UCHL1 = UCHL1 (UniProt P09936)
Procedure, shortened: as §1

UCHL3 = biological target: T4, UCHL3 (UniProt P15374)
T4 sequence (whole entry): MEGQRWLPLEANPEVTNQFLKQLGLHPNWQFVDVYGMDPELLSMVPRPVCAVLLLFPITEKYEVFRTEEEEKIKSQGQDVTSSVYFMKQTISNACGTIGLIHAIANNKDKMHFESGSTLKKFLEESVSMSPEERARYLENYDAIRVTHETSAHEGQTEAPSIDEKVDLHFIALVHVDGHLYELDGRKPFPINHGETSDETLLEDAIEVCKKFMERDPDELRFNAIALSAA
Procedure, shortened: as §1

UCHL5 = biological target: T5, UCHL5 (UniProt Q9Y5K5)
T5 sequence (whole entry): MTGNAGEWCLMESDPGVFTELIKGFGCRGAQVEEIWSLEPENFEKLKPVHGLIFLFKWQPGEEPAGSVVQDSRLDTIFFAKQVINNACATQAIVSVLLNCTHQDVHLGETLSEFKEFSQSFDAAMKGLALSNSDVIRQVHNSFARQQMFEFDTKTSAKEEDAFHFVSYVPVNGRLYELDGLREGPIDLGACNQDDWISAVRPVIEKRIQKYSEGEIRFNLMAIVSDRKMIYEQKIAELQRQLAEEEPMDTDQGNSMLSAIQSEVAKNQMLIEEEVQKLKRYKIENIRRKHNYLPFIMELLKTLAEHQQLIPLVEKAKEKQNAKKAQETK
Procedure, shortened: as §1

USP10 = USP10 (UniProt Q14694)
Procedure, shortened: as §1

USP15 = biological target: T6, USP15 (UniProt Q9Y4E8)
T6 sequence (whole entry): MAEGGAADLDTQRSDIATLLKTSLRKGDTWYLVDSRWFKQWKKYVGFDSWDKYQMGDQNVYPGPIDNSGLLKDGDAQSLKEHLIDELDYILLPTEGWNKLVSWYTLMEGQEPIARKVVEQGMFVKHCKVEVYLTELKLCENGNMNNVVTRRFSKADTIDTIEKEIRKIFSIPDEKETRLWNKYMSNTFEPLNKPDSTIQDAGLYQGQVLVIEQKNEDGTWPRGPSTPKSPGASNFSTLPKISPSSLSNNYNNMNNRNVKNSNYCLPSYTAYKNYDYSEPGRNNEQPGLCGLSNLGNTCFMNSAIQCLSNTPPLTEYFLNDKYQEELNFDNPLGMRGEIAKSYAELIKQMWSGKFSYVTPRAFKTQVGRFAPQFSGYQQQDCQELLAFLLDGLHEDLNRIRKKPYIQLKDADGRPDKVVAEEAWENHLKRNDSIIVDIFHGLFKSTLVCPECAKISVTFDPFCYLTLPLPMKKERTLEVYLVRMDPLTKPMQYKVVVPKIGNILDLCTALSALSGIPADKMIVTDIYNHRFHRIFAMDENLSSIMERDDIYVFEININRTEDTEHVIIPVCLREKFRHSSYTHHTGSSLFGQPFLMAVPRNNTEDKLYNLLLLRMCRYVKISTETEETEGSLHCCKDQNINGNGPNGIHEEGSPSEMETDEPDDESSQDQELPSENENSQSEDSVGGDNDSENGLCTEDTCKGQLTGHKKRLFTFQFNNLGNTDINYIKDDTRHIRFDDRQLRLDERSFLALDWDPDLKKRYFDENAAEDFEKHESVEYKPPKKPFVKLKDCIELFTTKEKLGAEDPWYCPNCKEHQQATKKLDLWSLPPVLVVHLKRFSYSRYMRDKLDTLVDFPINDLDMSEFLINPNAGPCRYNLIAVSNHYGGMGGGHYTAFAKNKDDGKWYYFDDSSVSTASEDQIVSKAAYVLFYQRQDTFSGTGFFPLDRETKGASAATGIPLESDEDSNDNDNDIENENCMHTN
Procedure, shortened: as §1

USP16 = USP16 (UniProt Q9Y5T5)
Procedure, shortened: as §1

Sequence of USP16 (Q9Y5T5 whole entry, looked up): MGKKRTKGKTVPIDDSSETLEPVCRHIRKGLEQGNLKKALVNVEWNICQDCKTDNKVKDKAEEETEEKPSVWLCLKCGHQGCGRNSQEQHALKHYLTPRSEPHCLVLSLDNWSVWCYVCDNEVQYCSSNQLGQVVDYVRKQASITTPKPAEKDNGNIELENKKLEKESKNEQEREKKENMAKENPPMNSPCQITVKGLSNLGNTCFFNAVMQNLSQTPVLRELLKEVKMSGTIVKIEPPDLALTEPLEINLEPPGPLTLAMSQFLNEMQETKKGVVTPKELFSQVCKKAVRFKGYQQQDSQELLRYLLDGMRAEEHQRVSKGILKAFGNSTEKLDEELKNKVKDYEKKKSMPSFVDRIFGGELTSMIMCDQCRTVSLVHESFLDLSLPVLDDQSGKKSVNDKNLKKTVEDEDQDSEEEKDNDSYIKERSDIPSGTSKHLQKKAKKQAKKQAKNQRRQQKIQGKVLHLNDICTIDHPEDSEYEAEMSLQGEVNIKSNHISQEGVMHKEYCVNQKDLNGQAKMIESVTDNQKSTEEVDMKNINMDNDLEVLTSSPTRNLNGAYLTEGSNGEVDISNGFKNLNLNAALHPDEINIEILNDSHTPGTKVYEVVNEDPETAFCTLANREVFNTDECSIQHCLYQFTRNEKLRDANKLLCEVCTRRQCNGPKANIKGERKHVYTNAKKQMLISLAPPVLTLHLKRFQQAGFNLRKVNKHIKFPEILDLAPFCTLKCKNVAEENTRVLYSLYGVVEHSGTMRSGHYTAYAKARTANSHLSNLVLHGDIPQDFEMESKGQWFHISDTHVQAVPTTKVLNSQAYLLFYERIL
Sequence of UCHL1 (P09936 whole entry, looked up): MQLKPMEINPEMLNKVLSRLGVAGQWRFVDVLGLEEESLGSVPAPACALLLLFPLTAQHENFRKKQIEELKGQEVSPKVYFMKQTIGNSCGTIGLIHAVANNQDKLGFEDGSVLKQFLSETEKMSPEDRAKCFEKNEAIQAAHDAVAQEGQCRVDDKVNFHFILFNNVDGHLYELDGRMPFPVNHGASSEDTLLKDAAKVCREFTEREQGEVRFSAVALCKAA
Sequence of USP10 (Q14694 whole entry): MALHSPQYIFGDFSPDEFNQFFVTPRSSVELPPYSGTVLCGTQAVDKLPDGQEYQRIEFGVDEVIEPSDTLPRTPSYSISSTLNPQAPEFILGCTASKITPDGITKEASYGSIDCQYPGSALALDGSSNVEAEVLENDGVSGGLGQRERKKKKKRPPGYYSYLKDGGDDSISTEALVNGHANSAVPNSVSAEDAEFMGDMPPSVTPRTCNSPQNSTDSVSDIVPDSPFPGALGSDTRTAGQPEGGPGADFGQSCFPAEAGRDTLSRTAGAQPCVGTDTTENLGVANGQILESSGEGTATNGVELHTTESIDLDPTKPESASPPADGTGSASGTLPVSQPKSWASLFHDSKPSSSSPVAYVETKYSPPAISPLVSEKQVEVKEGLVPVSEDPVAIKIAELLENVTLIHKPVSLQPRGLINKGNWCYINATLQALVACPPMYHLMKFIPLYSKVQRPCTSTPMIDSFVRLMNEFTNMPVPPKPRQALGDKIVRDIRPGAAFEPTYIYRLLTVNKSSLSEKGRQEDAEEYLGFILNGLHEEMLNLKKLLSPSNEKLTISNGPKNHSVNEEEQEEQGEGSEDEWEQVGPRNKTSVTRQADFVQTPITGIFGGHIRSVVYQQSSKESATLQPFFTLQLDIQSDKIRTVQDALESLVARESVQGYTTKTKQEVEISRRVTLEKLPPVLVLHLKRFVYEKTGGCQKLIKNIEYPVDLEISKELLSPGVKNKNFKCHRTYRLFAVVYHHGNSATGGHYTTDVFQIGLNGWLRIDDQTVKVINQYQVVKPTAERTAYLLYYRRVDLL

Structure (SMILES): Cc1conc1C1CN(C(=O)CCl)C1
- log2 ratio of Biotin-Ahx-Ub-VS probe labelling (OTUD6B): -0.688
- log2 ratio of Biotin-Ahx-Ub-VS probe labelling (OTUD7B): -1.6 (active)
- log2 ratio of Biotin-Ahx-Ub-VS probe labelling (PRPF8): -0.125
- log2 ratio of Biotin-Ahx-Ub-VS probe labelling (PSMD7): -0.499
- log2 ratio of Biotin-Ahx-Ub-VS probe labelling (UCHL1): -2.04 (active)
- log2 ratio of Biotin-Ahx-Ub-VS probe labelling (UCHL3): -0.637
- log2 ratio of Biotin-Ahx-Ub-VS probe labelling (UCHL5): -0.912
- log2 ratio of Biotin-Ahx-Ub-VS probe labelling (USP10): -0.254
- log2 ratio of Biotin-Ahx-Ub-VS probe labelling (USP15): -1.15 (active)
- log2 ratio of Biotin-Ahx-Ub-VS probe labelling (USP16): -0.0913
